One test concerns MCC-13. Put plainly: qHTS assay to identify novel small-molecules to repurpose for Merkel cell carcinoma treatment (AID 1296009). Further: nearly all actives have a fitted effect of over 60% in size. Further: potency means the concentration at half of the fitted maximal effect. The settings on record: MCC and control cell lines, CellTiter-Glo viability, 72 h; series mostly up to 46 µM. The gist of the method: (§1)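 After compound transfer in DMSO, plates were kept 72 hr at 37 degree celsius. Luminescent ATP signal from CellTiter-Glo served as viability measure, normalized against DMSO and no-cell controls.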
(qHTS replaces the single test concentration by a dilution series.)

For a further test, the system named is MCC-26. Described as above. The settings on record: MCC and control cell lines, CellTiter-Glo viability, 72 h; series mostly up to 46 µM. In outline:
as §1
On the technique in general: Cellular ATP, detected with luciferase, serves as a proxy for viable cell number.

The subject of a further test is MKL-1. Described as above. The following applies: MCC and control cell lines, CellTiter-Glo viability, 72 h; series mostly up to 46 µM. In outline: as §1
In another test the test system is MKL-2. Described as above. The following applies: MCC and control cell lines, CellTiter-Glo viability, 72 h; series mostly up to 46 µM. The gist of the method: as §1
For the next test, the system named is UISO. Described as above. The following applies: MCC and control cell lines, CellTiter-Glo viability, 72 h; series mostly up to 46 µM. The gist of the method: as §1
The next test has as its system WaGa. The description is as above. The settings on record: MCC and control cell lines, CellTiter-Glo viability, 72 h; series mostly up to 46 µM. In outline: as §1
The test system of a further test is C33A. Description: Primary qHTS to identify gynecologic anti-cancer compounds using libraries of approved drugs and bioactive compounds (AID 1345084). Further: nearly all actives have a fitted effect of over 55% in size. Further: potency means the concentration at half of the fitted maximal effect. The following applies: Gynecologic cancer cell panel viability, ATPlite luminescence, 48 h; series mostly up to 57.5 µM. The gist of the method:
(§2)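 Five-point cytotoxicity, 48 h drug exposure at 37 C, 5% CO2, on cells seeded 16 h beforehand. ATP content read by ATPlite luminescence.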

For the next test, the system named is CASKI. The description is as above. The settings on record: Gynecologic cancer cell panel viability, ATPlite luminescence, 48 h; series mostly up to 57.5 µM. The gist of the method:
as §2

The test system of another test is Es-2. The test is described as above. The following applies: Gynecologic cancer cell panel viability, ATPlite luminescence, 48 h; series mostly up to 57.5 µM. The gist of the method:
as §2

In a further test the test system is HeLa. The description is as above. The settings on record: Gynecologic cancer cell panel viability, ATPlite luminescence, 48 h; series mostly up to 57.5 µM. The gist of the method:
as §2

A further test has as its system Hek293T. The description is as above. The following applies: Gynecologic cancer cell panel viability, ATPlite luminescence, 48 h, control line for the selectivity index; series mostly up to 57.5 µM. In outline: as §2
The subject of the next test is JEG-3. The description is as above. The following applies: Gynecologic cancer cell panel viability, ATPlite luminescence, 48 h; series mostly up to 57.5 µM. The gist of the method:
as §2

Another test has as its system PA-1. The test is described as above. The settings on record: Gynecologic cancer cell panel viability, ATPlite luminescence, 48 h; series mostly up to 57.5 µM. The gist of the method: as §2
The test system of a further test is SKOV3. Described as above. The following applies: Gynecologic cancer cell panel viability, ATPlite luminescence, 48 h; series mostly up to 57.5 µM. The gist of the method: as §2
A further test relates to Tov-21-G. The test is described as above. The following applies: Gynecologic cancer cell panel viability, ATPlite luminescence, 48 h; series mostly up to 57.5 µM. The gist of the method: as §2
For a further test, the system named is Tov112D. The test is described as above. The following applies: Gynecologic cancer cell panel viability, ATPlite luminescence, 48 h; series mostly up to 57.5 µM. The gist of the method:
as §2

Test [1] is described as follows: Drug repurposing screens with cells derived from glioblastoma tumor samples (AID 1345199). Further: nearly all actives have a fitted effect of over 40% in size. The settings on record: GBM patient neurospheres viability, ATP luminescence, 48 h; Potency: tumour line A unless noted; series mostly up to 45.9 µM. In outline: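 Four patient lines of CD133+ GBM neurospheres were screened at several concentrations; hits were retested in those lines plus three slower-growing GBM lines, using 48-hour treatment and ATP-based viability.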

Another test has as its system OV90. Put plainly: Primary qHTS to identify gynecologic anti-cancer compounds using libraries of approved drugs and bioactive compounds (AID 1345084). Further: nearly all actives have a fitted effect of over 55% in size. Further: potency means the concentration at half of the fitted maximal effect. The settings on record: Gynecologic cancer cell panel viability, ATPlite luminescence, 48 h; series mostly up to 57.5 µM. The gist of the method:
as §2

Results filed as inconclusive are left out. Active and inactive are the calls of the source. The call rests on the fitted dose curve; in most records, active means well fitted curve in the direction sought with a large enough effect; inconclusive means small, poorly fitted or top-dose-only effect, or another doubt; inactive means no such curve, though single readings can be large; an effect the other way counts as inactive or inconclusive.

As to `COCCOCCO`, the Potency entry in the test on MCC-13, with MCC-26, in the test with MKL-1, in the test on MKL-2, in the test with UISO and with WaGa was “inactive” throughout. The Potency entry in the test on C33A, with CASKI, in the test on Es-2, with HeLa, in the test with Hek293T and in the test with JEG-3 was “inactive” each time. Further, the Potency entry (in the test on PA-1; with SKOV3; in the test on Tov-21-G; with Tov112D; in test [1]) was “inactive” throughout.
As to `S=C(SSC(=S)N1CCCCC1)N1CCCCC1`, the Potency in the test with MCC-13 is 168 nM (active); with MCC-26, 133 nM (active); in the test with MKL-1 it was 133 nM (active); in the test on MKL-2, 94.4 nM (active); with UISO, 94.4 nM (active); in the test on Hek293T, 17800 nM (active). In addition, the Potency in the test with OV90 was 10000 nM (active); in the test on SKOV3, 3980 nM (active); with Tov112D it was 14100 nM (active). Moreover, the Potency entry (in the test with CASKI; with HeLa; in test [1]) was “inactive” each time.
Consider `Nc1c(Cl)c(Cl)c(Cl)c(Cl)c1Cl`, for which the Potency result in the test on MCC-13, in the test with MCC-26, with MKL-1, in the test with MKL-2, with UISO and in the test with WaGa was “inactive” in each case. Besides, the Potency result in the test on C33A, with CASKI, in the test with Es-2, in the test on HeLa, with Hek293T and in the test with JEG-3 was “inactive” each time. Besides, the Potency result (with OV90; in the test on PA-1; with Tov-21-G; in the test with Tov112D; in [1]) was “inactive” throughout.
With `CC(C)NCC(O)c1ccc([N+](=O)[O-])cc1` (centres undefined), the Potency result in the test with MCC-13, with MCC-26, with MKL-1, in the test on MKL-2, in the test on UISO and in the test with WaGa was “inactive” in each case. Moreover, the Potency result in the test with C33A, with CASKI, with Es-2, with HeLa, with Hek293T and with JEG-3 was “inactive” each time. For the same compound, the Potency entry (in the test with OV90; in the test with PA-1; in the test on SKOV3; in the test on Tov-21-G; in the test on Tov112D; in test [1]) was “inactive” each time.
As for `O=C(O)C(Cl)Cl`, the Potency result with MCC-13, with MCC-26, in the test on MKL-1, in the test with MKL-2, in the test on UISO and in the test with WaGa was “inactive” throughout. For the same compound, the Potency entry in the test with C33A, in the test on CASKI, in the test on Es-2, in the test with HeLa, in the test on JEG-3 and in the test on OV90 was “inactive” in each case. Besides, the Potency entry (in the test on PA-1; in the test on Tov-21-G; with Tov112D; in test [1]) was “inactive” in each case.
Turning to `O=[N+]([O-])c1cc([N+](=O)[O-])c2ccccc2c1`, the Potency result with MCC-13, in the test with MCC-26, in the test with MKL-1, in the test with MKL-2, in the test on CASKI and in the test on Es-2 was “inactive” in each case. Further, the Potency result with Hek293T, with JEG-3, in the test on OV90, with PA-1, in the test on Tov-21-G and in the test on Tov112D was “inactive” each time. Besides, the Potency entry in test [1] is “inactive”.
In the case of `CS(=O)(=O)c1ccc(C(=O)C2C(=O)CCCC2=O)c([N+](=O)[O-])c1`, the Potency result in the test with MCC-13, in the test with MCC-26, in the test with MKL-1, in the test with MKL-2, in the test on UISO and with WaGa was “inactive” in each case. Besides, the Potency result in the test with C33A, in the test on CASKI, in the test with Es-2, in the test on HeLa, in the test on Hek293T and with JEG-3 was “inactive” in each case. In addition, the Potency entry (with OV90; with PA-1; in the test on SKOV3; in the test on Tov-21-G; in the test with Tov112D; in [1]) was “inactive” in each case.
As to `ClC1=C(Cl)[C@]2(Cl)[C@@H]3[C@@H]4C[C@@H]([C@H]5O[C@@H]45)[C@@H]3[C@@]1(Cl)C2(Cl)Cl`, the Potency result with MCC-13, in the test with MCC-26, in the test with MKL-1, with MKL-2, with C33A and with CASKI was “inactive” each time. In addition, the Potency entry with Es-2, in the test with HeLa, in the test on Hek293T, in the test on JEG-3, with PA-1 and with Tov-21-G was “inactive” throughout. For the same compound, the Potency entry with Tov112D is “inactive”.

The values above are taken from PubChem BioAssay (NCATS).
